The source of these data is PubChem BioAssay (Tox21).

Structures are written as SMILES. Records with an inconclusive call do not appear. A call without a number means that no potency is given here. Activity calls are given as the source filed them. The call rests on the fitted dose curve.

In this assay the target is Peroxisome proliferator-activated receptor delta (Homo sapiens) (UniProt Q03181). The assay is described as follows: qHTS assay to identify small molecule agonists of the peroxisome proliferator-activated receptor delta (PPARd) signaling pathway (AID 743212).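 Further: HEK293H cells with PPARd UAS beta-lactamase reporter GeneBLAzer system.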 To be noted: HEK293H PPARd-UAS-bla, beta-lactamase FRET ratio, 17 h; series mostly up to 62.6 µM. Summed up: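 A PPARd-bla HEK293H line with beta-lactamase under an Upstream Activator Sequence is treated with compounds at 37 C. Substrate loading for 2 h at room temperature precedes the fluorescence measurement.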
Chain of Peroxisome proliferator-activated receptor delta (Homo sapiens) (Q03181 whole entry, looked up): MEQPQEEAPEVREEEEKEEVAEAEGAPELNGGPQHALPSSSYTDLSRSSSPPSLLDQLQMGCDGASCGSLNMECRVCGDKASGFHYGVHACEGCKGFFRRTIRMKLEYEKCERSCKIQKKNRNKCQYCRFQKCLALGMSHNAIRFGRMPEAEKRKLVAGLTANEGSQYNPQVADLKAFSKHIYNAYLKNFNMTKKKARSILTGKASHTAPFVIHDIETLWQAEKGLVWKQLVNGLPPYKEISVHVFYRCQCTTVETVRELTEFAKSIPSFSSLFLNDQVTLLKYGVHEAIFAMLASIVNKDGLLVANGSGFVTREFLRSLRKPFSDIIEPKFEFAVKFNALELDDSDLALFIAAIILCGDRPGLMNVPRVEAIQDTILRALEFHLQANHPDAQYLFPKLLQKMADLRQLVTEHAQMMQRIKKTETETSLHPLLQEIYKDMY
A general note: In qHTS, concentration-response curves come from the screen itself.
Regarding `CN(C)CCOC1=Cc2ccccc2Sc2ccc(Cl)cc21`, the Potency entry was “inactive”.

For `CCOCCn1c(C2CCN(CCc3ccc(C(C)(C)C(=O)O)cc3)CC2)nc2ccccc21`, the Potency entry was “inactive”.

Regarding `CCCC(=O)O[C@]1(C(=O)COC(=O)CC)CC[C@H]2[C@@H]3CCC4=CC(=O)CC[C@]4(C)[C@H]3[C@@H](O)C[C@@]21C`, the Potency result was “inactive”.

Consider `Oc1ccc(Nc2ccccc2)cc1`, for which the Potency result was “inactive”.

On to `O=C(O)c1ccccc1NCCc1ccccc1`, for which the Potency entry was “inactive”.

Turning to `CCC(C)(C)C1CCC(O)CC1` (configuration not stated), the Potency entry was “inactive”.

Regarding `COC(=O)CC(=O)C(C)(C)C`, the Potency result was “inactive”.

As to `Fc1ccccc1[C@@H](F)COC1CCC(Nc2ncnc3[nH]ncc23)CC1` (some centres not stated), the Potency entry was “inactive”.

With `COCc1c(C(C)C)nc(C(C)C)c(/C=C/[C@@H](O)C[C@@H](O)CC(=O)O)c1-c1ccc(F)cc1`, the Potency result was “inactive”.

`O=C(Nc1ccccc1)Nc1ccccc1`: the Potency result is “inactive”.

Regarding `c1cc[c]([Bi]([c]2ccccc2)[c]2ccccc2)cc1`, the Potency result was “inactive”.

`CCn1cc(C(=O)O)c(=O)c2cc(F)c(N3CCNCC3)nc21`: the Potency entry was “inactive”.

With `Nc1ccc(Cl)cc1[N+](=O)[O-]`, the Potency result was “inactive”.

With `O=C(O)C(Cc1cc(I)c(O)c(I)c1)c1ccccc1` (configuration not stated), the Potency result is “inactive”.

Consider `CC(C)(C)C(=O)C(Oc1ccc(Cl)cc1)n1ccnc1` (configuration not stated), for which the Potency result was “inactive”.

Turning to `C=CCOC(=O)/C=C\C(=O)OCC=C`, the Potency entry is “inactive”.

As for `NC(=O)N(O)[C@@H]1C=C[C@H](Oc2cccc(Oc3ccc(F)cc3)c2)C1`, the Potency entry was “inactive”.

In the case of `CCCCN(CCCC)C(=S)SSC(=S)N(CCCC)CCCC`, the Potency result was “inactive”.

As to `CC(CCO)CCc1ccccc1` (configuration not stated), the Potency entry is “inactive”.

For the compound `Cc1oncc1C(=O)Nc1ccc(C(F)(F)F)cc1`, the Potency entry is “inactive”.

Take `C[Si]1(C)O[Si](C)(C)O[Si](C)(C)O1`: the Potency result was “inactive”.

Turning to `CCCCC/C(=C\c1ccccc1)CO`, the Potency entry was “inactive”.
